Data reported in PubChem BioAssay (NCI).
This is part of a sample that, as a whole, favours compounds with a hit. Of some 83,000 tested, about 20% had one in any assay.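 Treatment: one concentration, 48 hours, 96-well format. Scoring: percent growth, with anything below 10 considered active.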 A number with no mark means an inactive call. Activity calls are given as the source filed them.

These compounds were tested on KM12 colon (assay: NCI-60 one-dose screen, 48 h (100 = growth as untreated, 0 = no growth, -100 = all killed)). Conditions: 10 µM unless noted.

| SMILES | growth |
| --- | --- |
| CN1CCN(c2nc(C3=C(c4c[nH]c5ccccc45)C(=O)NC3=O)c3ccccc3n2)CC1 | 36.1% |
| COc1cnc2c(c1)C(=O)c1c-2n(CCCn2ccnc2)c(=O)c2cc(Cl)ccc12 | 9.84% (active) |
| COc1ccc(-c2nocc2-c2cc(OC)c(OC)c(OC)c2)cc1 | 12.4% |
